# Measurements from the supplement of paper PMC4380459.
# Test system: tubulin (bovine brain)
# Test: tubulin polymerization end-point dOD, fold change relative to DMSO vehicle; higher = more polymerization (stabilization)
# Conditions: 50 µM; 60 min; 37 °C
# Description: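 In-vitro tubulin polymerization assay (Cytoskeleton HTS kit) with 4 mg/ml bovine brain tubulin in G-PEM buffer and compound at 50 uM (0.5% DMSO). Turbidity was read at 340 nm every minute for 1 h at 37 C. The end-point change in OD (dOD) was converted to % fold change relative to the DMSO vehicle (0%), and runs were scaled using DMSO and Taxol controls. The paper calls >20% an effect, 20-40% weak and >40% strong; positive values mean stabilization, negative values destabilization. Scale: negative = destabilization.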
row,Structure (SMILES),tubulin polymerization end-point dOD
1,C/C(=N\NC(=O)c1cccc(F)c1)c1ccc(Br)s1,9.02%
2,CCc1nc(SCC(=O)Nc2ccc(N(CC)CC)c(C)c2)c2ccccc2n1,-34%
3,O=c1[nH]c(/C=C/c2ccccc2F)nc2ccccc12,21.3%
4,O=C(Nc1ccc(N2CCCCCC2)cc1)C1COc2ccccc2C1 (stereo not given),37.7%
5,O=C(Nc1ccc2c(c1)OCCO2)C(=O)Nc1cccc2ncccc12,-9.86%
6,CCOc1c(Cl)cc(C(=O)N2CCN(c3cccc(C)c3)CC2)cc1OC,-52.8%
7,Cc1cccc2cc3c(N)c(C(=O)N4CCCc5ccccc54)sc3nc12,-46.4%
8,COc1cc(C(=O)Nc2ccc3c(c2)CCN3C(C)=O)cc2c1OCCO2,-17%
9,COc1cc(Br)c(-c2cc3cc(Cl)ccc3oc2=O)cc1OC,77.7%
10,COc1ccc2nc(/C=C/c3cccnc3)sc2c1,-29.9%
11,COc1ccc2nc(SCC(=O)Nc3ccccc3Br)c(C#N)cc2c1,14.8%
12,CS(=O)(=O)N1CCCc2cc(C(=O)Cn3cnc4scc(-c5ccc(F)cc5)c4c3=O)ccc21,-30.9%
13,Cc1ccc(/C=N\NC(=O)c2cccc(Cl)c2)cc1,3.13%
14,Cc1ccc2[nH]c(=O)c(CN(CC3COCCO3)C(=O)Nc3ccccc3Cl)cc2c1 (stereo not given),23.1%
15,Nc1c(C(=O)c2ccccc2)sc2nc3c(cc12)CCCC3,59.7%
16,Cc1cc(C(=O)Nc2nc3cc4c(cc3s2)OCCO4)c2c(C)nn(C)c2n1,28.4%
17,CCc1ccc2nc(SCC(=O)Nc3ccccc3N3CCOCC3)c(C#N)cc2c1,-7.7%
18,COc1ccc2cc(CN(Cc3ccccc3Cl)C(=O)Nc3ccccc3OC)c(=O)[nH]c2c1,-4.53%
19,Cc1ccc(C(=O)Nc2ncc(Cc3ccccc3Br)s2)cn1,-35.9%
20,CCOC(=O)c1[nH]c(C)c(C(=O)c2cc(F)ccc2F)c1C,5.16%

row,Structure (SMILES),tubulin polymerization end-point dOD
1,Cc1cccc(Cc2cnc(NC(=O)c3ccc(Br)cc3)s2)c1,-17.2%
2,COc1cc2c(cc1OC)C(c1cccs1)[NH+](CC(O)c1ccccc1)CC2 (stereo not given),-40.4%
3,O=C(N/N=C/c1cccs1)c1n[nH]c2c1CCC2,12.9%
4,CC(=O)N1c2ccc(NC(=O)c3cc4cccc(C)c4nc3C)cc2CC1C (stereo not given),0.65%
5,O=C(Nc1ncc(Cc2ccc(Cl)cc2)s1)c1cccnc1,7.93%
6,Cc1ccc(/C=N/NC(=O)c2c(C)nc3ccc(Cl)cn23)cc1,-21.2%
7,Oc1ccccc1-c1nc2ccc(Cl)cn2c1NCc1ccc2c(c1)OCO2,7.3%
8,O=C(Nc1ccc(N2CCc3sccc3C2)nc1)c1ccccc1Br,14.9%
9,COc1ccc(NC(=O)N(Cc2cc3ccc(C)c(C)c3[nH]c2=O)CC2CCCO2)cc1 (stereo not given),33.3%
10,CC1Cc2ccccc2N1C(=O)CSc1nnc(-c2cc3ccccc3cc2O)n1C (stereo not given),-10.6%
11,O=C(Nc1ncc(Cc2ccccc2Br)s1)c1cccnc1,-64.1%
12,COc1ccccc1NC(=S)N(Cc1ccccc1)Cc1cc2ccc(C)cc2[nH]c1=O,272%
13,CCCC(NC(=O)c1cnc(SC)nc1)c1ccc2c(c1)OCCO2 (stereo not given),2.16%
14,CCS(=O)(=O)N1CCc2cc(C(=O)Cn3cnc4sc(C)c(-c5ccccc5)c4c3=O)ccc21,38.3%
15,Cc1cc2cc(CN(CC3CCCO3)C(=S)Nc3ccccc3)c(=O)[nH]c2cc1C (stereo not given),-20.3%
16,COc1ccc2cc(CN(Cc3cccs3)C(=O)Nc3ccccc3OC)c(=O)[nH]c2c1,17.1%
17,COc1ccccc1NC(=O)CSc1nnc(-c2cc(OC)c(OC)c(OC)c2)n1C,-33.1%
18,O=C(c1cccnc1N1CCCC1)N1CC=C(c2c[nH]c3ccccc23)CC1,-49.4%
19,CCN(CC)c1ccc(NC(=O)C2CC=CCC2)cc1 (stereo not given),-23.9%
20,CCCn1c(SCC(=O)Nc2ccccc2OC)nnc1-c1cccnc1,-56.1%
